# Reference: the supplement of paper PMC9942566
# ± gives the standard deviation of the averaged measurements.
# System: Serratia marcescens K904 PosmB-luxCDABE reporter (pMQ747)
# Test: PosmB-lux reporter fold induction (RLU/OD600 relative to no-compound control), highest over Biolog concentrations; higher = stronger Rcs reporter activation
# Conditions: wild type K904; 4 h
# Procedure: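 Serratia marcescens K904 (wild type) or its isogenic ΔrcsB mutant, carrying the Rcs-dependent PosmB-luxCDABE reporter plasmid pMQ747, was grown in LB at OD600 0.1 in Biolog Phenotype MicroArray plates PM11-20 for 4 h at 30-32°C. Each compound is present at 3-4 proprietary concentrations (not stated); per the Fig. S1 legend the value given is the highest fold over those wells. Three independent trials.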
row,Compound,PosmB-lux reporter fold induction
1,"CO[C@@H]1[C@@H](O[C@@H]2O[C@H](C)[C@@H](O[C@H]3C[C@@](C)(O)[C@@H](OC(=O)CC(C)C)[C@H](C)O3)[C@H](N(C)C)[C@H]2O)[C@@H](CC=O)C[C@@H](C)[C@@H](O)/C=C/C=C/C[C@@H](C)OC(=O)C[C@H]1OC(C)=O [josamycin] (Biolog plate: PM19, well positions: A2-4)",1.27 ± 0.74
2,"O=[N+]([O-])c1ccc(-[n+]2nc(-c3ccccc3)nn2-c2ccc(I)cc2)cc1 [iodonitro tetrazolium violet] (Biolog plate: PM19, well positions: D5-8)",0.511 ± 0.27
3,"CCN(CC)CC(=O)Nc1c(C)cccc1C [lidocaine] (Biolog plate: PM18, well positions: D9-12)",1.37 ± 0.17
4,"C[n+]1cc2c3c(ccc2c2ccc4cc5c(cc4c21)OCO5)OCO3 [Sanguinarine] (Biolog plate: PM14, well positions: A9-12)",1.83 ± 0.71
5,"CC1(C)S[C@@H]2[C@H](NC(=O)COc3ccccc3)C(=O)N2[C@H]1C(=O)O.CN(C)[C@@H]1C(O)=C(C(=O)NCN2CCN(CCO)CC2)C(=O)[C@@]2(O)C(O)=C3C(=O)c4c(O)cccc4[C@@](C)(O)[C@H]3C[C@@H]12 [Penimepicycline] (Biolog plate: PM12, well positions: B5-8)",3.22 ± 1.1
6,"CCOc1ccc2ccccc2c1C(=O)N[C@@H]1C(=O)N2[C@@H]1SC(C)(C)[C@@H]2C(=O)O [Nafcillin] (Biolog plate: PM11, well positions: D9-12)",2.29 ± 0.21
7,"C[n+]1c2cc(N)ccc2cc2ccc(N)cc21.Nc1ccc2cc3ccc(N)cc3nc2c1 [Acriflavine] (Biolog plate: PM14, well positions: A2-4)",1.45 ± 0.32
8,"CN(C)[C@@H]1C(O)=C(C(=O)NCN2CCCC2)C(=O)[C@@]2(O)C(O)=C3C(=O)c4c(O)cccc4[C@@](C)(O)[C@H]3C[C@@H]12 [Rolitetracycline] (Biolog plate: PM13, well positions: D9-12)",1.49 ± 0.23
9,"Cc1ccccc1C(OCCN(C)C)c1ccccc1 (stereo not given) [orphenadrine] (Biolog plate: PM20, well positions: B1-4)",2.77 ± 1.3
10,"CN(C)C(=O)/N=N/C(=O)N(C)C [diamide] (Biolog plate: PM16, well positions: D5-8)",1.26 ± 0.35
11,"CC(Oc1ccccc1)C(=O)N[C@@H]1C(=O)N2[C@@H]1SC(C)(C)[C@@H]2C(=O)O (stereo not given in full) [phenethicillin] (Biolog plate: PM19, well positions: F1-4)",86 ± 19
12,"NCC[C@H](O)C(=O)N[C@@H]1C[C@H](N)[C@@H](O[C@H]2O[C@H](CN)[C@@H](O)[C@H](O)[C@H]2O)[C@H](O)[C@H]1O[C@H]1O[C@H](CO)[C@@H](O)[C@H](N)[C@H]1O [Amikacin] (Biolog plate: PM11, well positions: A2-4)",1.4 ± 0.2
13,"CCCCCCCCCCCC[N+](C)(C)CCCS(=O)(=O)[O-] [lauryl sulfobetaine] (Biolog plate: PM19, well positions: G1-4)",2.95 ± 1.1
14,"[Cl-].[Li+] [lithium chloride] (Biolog plate: PM17, well positions: F1-4)",1.51 ± 0.57
15,"CO/N=C(\C(=O)N[C@@H]1C(=O)N2C(C(=O)O)=C(COC(C)=O)CS[C@H]12)c1csc(N)n1 [cefotaxime] (Biolog plate: PM16, well positions: A2-4)",0.992 ± 0.32
16,"CO[C@H]1C[C@H](O[C@H]2[C@H](C)[C@@H](O[C@@H]3O[C@H](C)C[C@H](N(C)C)[C@H]3O)[C@@H](C)C[C@@]3(CO3)C(=O)[C@H](C)[C@@H](O)[C@@H](C)[C@@H](C)OC(=O)[C@@H]2C)O[C@@H](C)[C@@H]1O [Oleandomycin] (Biolog plate: PM15, well positions: F5-8)",3.29 ± 1.7
17,"CC1(C)S[C@@H]2[C@H](NC(=O)[C@H](N)c3ccccc3)C(=O)N2[C@H]1C(=O)O [Ampicillin] (Biolog plate: PM13, well positions: A2-4)",1.39 ± 0.02
18,"Oc1c(Cl)cc(Cl)c(Cl)c1Cc1c(O)c(Cl)cc(Cl)c1Cl [hexa-chlorophene] (Biolog plate: PM20, well positions: E9-12)",1.62 ± 0.6
19,"OB(O)O [Boric acid] (Biolog plate: PM14, well positions: C1-4)",1.77 ± 1.2
20,"COc1cc(NS(=O)(=O)c2ccc(N)cc2)ncn1 [sulfamono-methoxine] (Biolog plate: PM17, well positions: C9-12)",1.35 ± 0.34

row,Compound,PosmB-lux reporter fold induction
1,"COc1ccc(C[C@H](N)C(=O)N[C@H]2[C@@H](O)[C@H](n3cnc4c(N(C)C)ncnc43)O[C@@H]2CO)cc1 [Puromycin] (Biolog plate: PM15, well positions: F9-12)",1.9 ± 0.2
2,"CC(C(=O)O)c1cccc(C(=O)c2ccccc2)c1 (stereo not given) [ketoprofen (an NSAID)] (Biolog plate: PM18, well positions: A2-4)",1.95 ± 0.79
3,"On1ccccc1=S [1-Hydroxy-pyridine-2-thione] (Biolog plate: PM14, well positions: C5-8)",4.06 ± 1.3
4,"Oc1c(Cl)cc(Cl)c2cccnc12 [5,7-Dichloro-8-hydroxyquinoline] (Biolog plate: PM15, well positions: C1-4)",2.24 ± 0.92
5,"[Cl][Mn][Cl] [Manganese chloride] (Biolog plate: PM13, well positions: G5-8)",1.25 ± 0.2
6,"S=c1nc[nH]c2nc[nH]c12 [6-Mercapto-purine] (Biolog plate: PM13, well positions: C1-4)",1.6 ± 0.2
7,"N.N.N.N.N.N.[Cl-].[Cl-].[Cl-].[Co+3] [hexammine cobalt (III) chloride] (Biolog plate: PM19, well positions: H1-4)",1.64 ± 0.12
8,"Nc1ccc(S(=O)(=O)Nc2nccs2)cc1 [Sulfathiazole] (Biolog plate: PM12, well positions: F5-8)",1.88 ± 0.029
9,"CCCCCCCCCCCC[N+](C)(C)C [Dodecyltrimethyl ammonium bromide] (Biolog plate: PM12, well positions: H9-12)",2.03 ± 0.22
10,"O.O=S(=O)([O-])[O-].O=S(=O)([O-])[O-].O=S(=O)([O-])[O-].[Al+3].[Al+3] [aluminum sulfate] (Biolog plate: PM16, well positions: F9-12)",1.33 ± 0.3
11,"NCC(=O)NO [glycine hydroxamate] (Biolog plate: PM16, well positions: H1-4)",2.05 ± 0.2
12,"CO[C@@H]1[C@@H](OC(N)=O)[C@@H](O)[C@H](Oc2ccc3c(O)c(NC(=O)c4ccc(O)c(CC=C(C)C)c4)c(=O)oc3c2C)OC1(C)C [Novobiocin] (Biolog plate: PM12, well positions: D9-12)",4.98 ± 0.98
13,"CCn1nc(C(=O)O)c(=O)c2cc3c(cc21)OCO3 [cinoxacin] (Biolog plate: PM16, well positions: D9-12)",2.46 ± 0.85
14,"CCn1cc(C(=O)O)c(=O)c2cc(F)c(N3CCNCC3)cc21 [norfloxacin] (Biolog plate: PM16, well positions: B1-4)",1.02 ± 0.2
15,"O=C(O)CN(CCN(CC(=O)O)CC(=O)O)CC(=O)O (Biolog plate: PM15, well positions: B5-8)",1.66 ± 0.13
16,"Cc1noc(NS(=O)(=O)c2ccc(N)cc2)c1C [sulfisoxazole] (Biolog plate: PM18, well positions: C5-8)",0.979 ± 0.2
17,"CSc1ccc2c(c1)N(CCC1CCCCN1C)c1ccccc1S2 (stereo not given) [thioridazine] (Biolog plate: PM20, well positions: C1-4)",0.902 ± 0.17
18,"COc1ccc(CO)cc1OC [3,4-Dimethoxy-benzyl alcohol] (Biolog plate: PM15, well positions: F1-4)",2.75 ± 1.1
19,"Nc1ccc(S(N)(=O)=O)cc1 [sulfanilamide] (Biolog plate: PM16, well positions: B5-8)",0.986 ± 0.29
20,"[Cl-].[Cs+] [Cesium chloride] (Biolog plate: PM13, well positions: F1-4)",1.41 ± 0.16
